The values below come from PubChem BioAssay (NCATS).

Results filed as inconclusive are left out. A call without a number means that no potency is given here. Active and inactive are the calls of the source. Calls follow the shape of the dose curve; as a rule, active = well fitted inhibition curve with a large enough effect; inconclusive = small, poorly fitted or top-dose-only effect; inactive = flat fitted curve, though single readings scatter.
Potency is read from the fitted curve at half-maximal effect.

This assay concerns CP203. As to the kind of experiment: qHTS profiling for inhibitors of Plasmodium falciparum proliferation (AID 504749). Also: nearly all actives have a fitted effect of over 60% in size. The settings on record: P. falciparum in erythrocytes, SYBR Green DNA, 72 h; series mostly up to 28.7 µM. The text has this: NIH National Institute of Allergy and Infectious Diseases [NIAID] NIH Chemical Genomics Center [NCGC] MLPCN Grant: None Assay Provider: Xinzhuan Su, NIAID NCGC Assay Overview: Plasmodium falciparum is a virulent malarial parasite that kills 1-2 million people worldwide each year. Transmitted by mosquitoes, the sporozoite form of the parasite enters the blood stream to infect hepatocytes, where they become merozoites that infect red blood cells (erythrocytes). Within erythrocytes, merozoites begin a […] cycle of growth and division, after which the parasite is released to infect new red blood cells. Gametocytes, which form within erythrocytes as well, circulate in the bloodstream and are ingested by the mosquito, thereby completing the life cycle. To profile malarial isolates for differential chemical responses and to identify inhibitors of malarial growth, an assay that measures P. falciparum growth and replication within erythrocytes was employed. This assay uses a DNA binding fluorescent dye (SYBR Green) to detect parasite DNA following cell lysis. Because mature erythrocytes lack DNA, only Plasmodium-derived DNA is detected.
NCGC Assay Protocol Summary: The SYBR Green viability assay was adapted from a method described previously (Plouffe et al., 2008). For screening 3 ul culture medium was dispensed into 1536 well black clear bottom plates (Aurora Biotechnologies) using a Multidrop Combi (Thermo Fisher Scientific Inc.), 23 nL compounds in DMSO were added by a pin tool (Kalypsys), and 5 ul of erythrocytes infected with P. falciparum (0.3% parasitemia, 2.5% hematocrit final concentration) were added. The plates were incubated at 37 C in a humidified incubator in 5% CO2 for 72 h, and 2 ul lysis buffer (20 mM Tris HCl, 10 mM EDTA, 0.16% saponin, 1.6% triton X, 10X SYBR Green I supplied as 10,000X […] by Invitrogen) was added to each well. The plates were mixed for 25 sec with gentle shaking and incubated overnight at room temperature in the dark. The following morning, fluorescence intensity at 485(14) nm excitation and 535(25) nm emission wavelengths was measured on an EnVision (Perkin Elmer) plate reader. Plate reads were normalized relative to the control inhibitor (0.29 uM artemisinin) and vehicle (DMSO) wells present on each plate and then corrected by an algorithm using vehicle-only control plates at the beginning and end of the compound plate stack.
Regarding `O=C(O)c1cc(O)c(O)c(O)c1`, the Potency result is “inactive”. In the case of `c1ccc2sc(SSc3nc4ccccc4s3)nc2c1`, the Potency entry was “inactive”. The same measure for `O=C(O)[C@H](CC(=O)N1C[C@H]2CCCC[C@H]2C1)Cc1ccccc1`: “inactive”; for `C=CC(N)CCC(=O)O` (stereo not given): “inactive”. As for `CCOc1ccc2nc(S(N)(=O)=O)sc2c1`, the Potency result is “inactive”. With `COc1cc(CNC(=O)CCCC/C=C/C(C)C)ccc1O` the entry was “inactive”; with `C=CCCCCCCCCC(=O)O`, “inactive”. For the compound `Oc1c(Br)cc(Br)c2cccnc12`, the Potency result was “inactive”. Consider `CCOC(=O)c1ccccc1O`, for which the Potency entry is “inactive”. `C=CCN1C(=O)C(CC(C)C)NC1=S` (stereo not given): the Potency result was “inactive”.

As to `O=C1CN(/N=C/c2ccc(-c3ccc([N+](=O)[O-])cc3)o2)C(=O)N1`, the Potency result is “inactive”. With `Nc1ccc(O)c(C(=O)O)c1` the entry was “inactive”; with `CN(C)c1ccc(C(=C2C=CC(=[N+](C)C)C=C2)c2ccccc2)cc1`, 10.7 µM (active); with `O=C(O)COc1ccc(C(=O)c2cccs2)c(Cl)c1Cl`, “inactive”. Regarding `CC(C(=O)O)c1ccc2c(c1)[nH]c1ccc(Cl)cc12` (stereo not given), the Potency result was “inactive”. As to `[O-][n+]1ccccc1SSc1cccc[n+]1[O-]`, the Potency is 1.35 µM (active). As to `Nc1cc(-c2ccncc2)c[nH]c1=O`, the Potency entry was “inactive”. Take `Cc1ccc(O)c(-n2nc3ccccc3n2)c1`: the Potency result was “inactive”.

Take `Cc1[nH]cnc1CN1CCc2c(c3ccccc3n2C)C1=O`: the Potency result was “inactive”. As to `CN1[C@@H](CC(=O)c2ccccc2)CCC[C@H]1C[C@H](O)c1ccccc1`, the Potency result was “inactive”.

As to `COc1cc2c3cc1Oc1cc(ccc1O)C[C@@H]1c4c(cc(OC)c(O)c4Oc4ccc(cc4)C[C@@H]3N(C)CC2)CC[N+]1(C)C`, the Potency result is “inactive”. The same measure for `CC1(C)[C@@H](O)CC[C@]2(C)[C@H]3C(=O)C=C4[C@@H]5C[C@@](C)(C(=O)O)CC[C@]5(C)CC[C@@]4(C)[C@]3(C)CC[C@@H]12`: “inactive”; for `COc1ccc(/C=C/C(=O)Nc2ccccc2C(=O)O)cc1OC`: “inactive”; for `COc1cc(/C=C/C(=O)N2CCN(CC(=O)N3CCCC3)CC2)cc(OC)c1OC`: “inactive”. The same measure for `O=C(CCN1CCN(CCO)CC1)N1c2ccccc2Sc2ccc(C(F)(F)F)cc21`: “inactive”. With `CCCCCC[C@@H](O)C/C=C\CCCCCCCC(=O)O`, the Potency result is “inactive”.

In the case of `c1ccc2sc(SN3CCOCC3)nc2c1`, the Potency entry was “inactive”. The same measure for `Nc1c(CC(=O)O)cccc1C(=O)c1ccc(Br)cc1`: “inactive”.

`CCCCCCCCCCCC(=O)[O][Sn]([CH2]CCC)([CH2]CCC)[O]C(=O)CCCCCCCCCCC`: the Potency entry is “inactive”. The same measure for `Cc1nc2ccccc2n1Cc1ccc(Cl)cc1`: “inactive”; for `Cc1c(Nc2ncccc2C(=O)O)cccc1C(F)(F)F`: “inactive”; for `C[S+](CC[C@H](N)C(=O)O)C[C@H]1O[C@@H](n2cnc3c(N)ncnc32)[C@H](O)[C@@H]1O` (stereo not given in full): “inactive”. Turning to `N=c1ccn2c(n1)O[C@H]1[C@H](O)[C@@H](CO)O[C@H]12`, the Potency entry is “inactive”. With `Cc1ccccc1CNc1ncnc2c1ncn2C1OC(CO)C(O)C1O` (stereo not given) the entry was “inactive”.

With `O=C(O)Cc1ccc(-c2ccccc2)cc1`, the Potency result is “inactive”.

Turning to `Clc1ccccc1-c1nc(-c2ccncc2)no1`, the Potency result was “inactive”. With `CCCCCCCCCCCCCCCCCC(=O)O`, the Potency entry is “inactive”.

For `O=C(O)/C=C/C(O)c1ccc(Cl)cc1` (stereo not given), the Potency entry is “inactive”. Consider `CN1CCN(c2cc3c(nn2)Oc2ccccc2N3C)CC1`, for which the Potency result is “inactive”.

Consider `CCCOC(=O)c1ccc(O)cc1`, for which the Potency result is “inactive”.
